Unmarked numbers belong to inactive results. Inconclusive results are not listed. Where a call stands in place of a potency, no number is given. Calls of active or inactive are those of the source. Calls come from the whole dose curve; as a rule, active = well fitted curve in the direction sought with a large enough effect; inconclusive = small, poorly fitted or top-dose-only effect, or another doubt; inactive = no such curve, though single readings can be large; an effect the other way counts as inactive or inconclusive.
System: not listed separately
Experiment: KB-3-1 P-gp reporter qHTS against the NCATS DSHEA and TCM libraries (AID 1919975)
Conditions: KB-3-1 parental cells, CellTiter-Glo luminescence viability, 72 h; series mostly up to 26.1 µM
Outline: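 Parental KB-3-1 cells, 500 cells/well, in DMEM with 10% FBS, exposed 72 h at 37 C to compounds in concentration-response. Viability read by CellTiter-Glo luminescence after 30 min at room temperature.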

| Compound | outcome |
| --- | --- |
| CCCCCCCCCC(=O)O | inactive |
| CC(=O)C1=C(O)C=C2Oc3c(C(C)=O)c(O)c(C)c(O)c3[C@]2(C)C1=O | inactive |
| O=C(O)CC(O)(CC(=O)O)C(=O)O | inactive |
| C=C1[C@H]2CC[C@H](C(=O)O)[C@@]23CC[C@H](C3)C1(C)C | inactive |

Biological target: Cytochrome P450 1A2 (Homo sapiens) (UniProt P05177)
Sequence (P05177 whole entry, looked up): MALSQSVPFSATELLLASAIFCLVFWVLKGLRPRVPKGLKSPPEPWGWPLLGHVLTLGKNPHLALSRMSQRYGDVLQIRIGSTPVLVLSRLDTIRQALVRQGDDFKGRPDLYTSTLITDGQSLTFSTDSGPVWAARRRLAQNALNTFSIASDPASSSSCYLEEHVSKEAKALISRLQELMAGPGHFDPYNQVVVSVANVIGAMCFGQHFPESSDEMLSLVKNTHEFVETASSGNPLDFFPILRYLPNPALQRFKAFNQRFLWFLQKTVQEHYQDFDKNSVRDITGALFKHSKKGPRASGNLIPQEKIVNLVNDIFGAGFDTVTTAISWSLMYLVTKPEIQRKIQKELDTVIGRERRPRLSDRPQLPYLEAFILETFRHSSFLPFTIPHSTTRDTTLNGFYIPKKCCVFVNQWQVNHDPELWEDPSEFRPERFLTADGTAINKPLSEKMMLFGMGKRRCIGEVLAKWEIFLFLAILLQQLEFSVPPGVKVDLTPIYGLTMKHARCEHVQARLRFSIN
Experiment: qHTS for inhibitors of CYPIA2 against the NCATS DSHEA and TCM libraries (AID 1919976); note: potency is the fitted concentration of half-maximal effect
Conditions: recombinant CYP1A2 enzyme activity, luminescence; series mostly up to 37 µM
Outline: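 Luminescence read-out: pro-luciferin converted to D-luciferin by CYP1A2, detected with P450-Glo reagent after 30 min RT. Enzyme plus substrate got compounds for 15 min RT; NADPH regeneration solution (final 1x) started a 30-45 min reaction, light-protected.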

| Compound | Potency |
| --- | --- |
| CCCCCCCCCC(=O)O | inactive |
| CC(=O)C1=C(O)C=C2Oc3c(C(C)=O)c(O)c(C)c(O)c3[C@]2(C)C1=O | 7.94 µM (active) |
| O=C(O)CC(O)(CC(=O)O)C(=O)O | inactive |
| C=C1[C@H]2CC[C@H](C(=O)O)[C@@]23CC[C@H](C3)C1(C)C | inactive |

System: not listed separately
Experiment: qHTS Counterscreen for compound interference against the NCATS DSHEA and TCM libraries (AID 1919978);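 note: compounds preincubated with 1 µM D-luciferin or buffer before detection reagent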
Conditions: firefly luciferase detection reagent interference, luminescence
Outline: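 Firefly luciferase detection reagent was added after compounds (19.5 nM–39.8 uM final) had been incubated 15 min at room temperature with 1 uM D-luciferin or with 100 mM phosphate buffer alone. Luminescence was read after 30 min at room temperature.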

| Compound | max response |
| --- | --- |
| CCCCCCCCCC(=O)O | -0.481% |
| CC(=O)C1=C(O)C=C2Oc3c(C(C)=O)c(O)c(C)c(O)c3[C@]2(C)C1=O | -5.05% |
| O=C(O)CC(O)(CC(=O)O)C(=O)O | -0.506% |
| C=C1[C@H]2CC[C@H](C(=O)O)[C@@]23CC[C@H](C3)C1(C)C | 1.56% |

System: not listed separately
Experiment: Dual reporter qHTS for agonist of Pregnane X Receptor (hPXR) against the NCATS DSHEA and TCM libraries: Fluorescence readout (AID 1920058)
Conditions: PXR dual reporter cells; series mostly up to 40 µM
Outline: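 Fluorescence read-out for cell viability: CellTiter-Fluor, 1 h at 37 °C, Ex/Em 405/540 nm. This followed ~24 h treatment of hPXR-Luc HepG2 cells with substances in agonist mode.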

| Compound | outcome |
| --- | --- |
| CCCCCCCCCC(=O)O | inactive |
| CC(=O)C1=C(O)C=C2Oc3c(C(C)=O)c(O)c(C)c(O)c3[C@]2(C)C1=O | inactive |
| O=C(O)CC(O)(CC(=O)O)C(=O)O | inactive |
| C=C1[C@H]2CC[C@H](C(=O)O)[C@@]23CC[C@H](C3)C1(C)C | inactive |

Biological target: Nuclear receptor subfamily 1 group I member 2 (Homo sapiens) (UniProt O75469)
Sequence (O75469 whole entry, looked up): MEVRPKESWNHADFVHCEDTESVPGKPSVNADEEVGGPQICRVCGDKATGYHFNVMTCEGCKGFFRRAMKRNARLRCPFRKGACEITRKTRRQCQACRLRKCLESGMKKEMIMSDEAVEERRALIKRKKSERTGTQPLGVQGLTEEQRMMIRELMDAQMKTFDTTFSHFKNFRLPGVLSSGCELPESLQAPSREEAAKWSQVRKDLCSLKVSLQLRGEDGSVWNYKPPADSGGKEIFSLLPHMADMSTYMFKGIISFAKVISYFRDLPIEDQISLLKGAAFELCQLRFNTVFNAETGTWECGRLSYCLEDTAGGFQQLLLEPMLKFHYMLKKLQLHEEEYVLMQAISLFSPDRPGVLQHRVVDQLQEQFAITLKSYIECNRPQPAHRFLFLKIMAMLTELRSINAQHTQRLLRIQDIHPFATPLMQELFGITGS
Experiment: Dual reporter qHTS for agonist of Pregnane X Receptor (hPXR) against the NCATS DSHEA and TCM libraries: Luminescence readout (AID 1920059)
Conditions: hPXR dual reporter cells, luciferase luminescence agonist; series mostly up to 40 µM
Outline: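 hPXR-Luc HepG2 cells, 2000/well in 5% charcoal-stripped FBS medium, attached 5 h, then exposed 24 h at 37C to compounds. Viability by CellTiter-Fluor, then luciferase luminescence with ONE-Glo.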

| Compound | outcome |
| --- | --- |
| CCCCCCCCCC(=O)O | inactive |
| O=C(O)CC(O)(CC(=O)O)C(=O)O | inactive |
| C=C1[C@H]2CC[C@H](C(=O)O)[C@@]23CC[C@H](C3)C1(C)C | inactive |

Biological target: Nuclear receptor subfamily 1 group I member 2 (Homo sapiens) (UniProt O75469)
Experiment: Dual reporter qHTS for antagonist of Pregnane X Receptor (hPXR) against the NCATS DSHEA and TCM libraries: Luminescence Readout (AID 1920060);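 note: HepG2 cells carrying hPXR luciferase reporter stimulated with rifampicin at 2 µM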
Conditions: hPXR dual reporter cells, luciferase luminescence, antagonist mode; series mostly up to 40 µM
Outline: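 Antagonist mode: rifampicin 2 uM final co-added with compounds to hPXR-LucHepG2 cells for 24 h at 37C. Viability by CellTiter-Fluor, Ex/Em 405/540 nm, 1 h; reporter by ONE-Glo luminescence.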

| Compound | outcome |
| --- | --- |
| CCCCCCCCCC(=O)O | inactive |
| CC(=O)C1=C(O)C=C2Oc3c(C(C)=O)c(O)c(C)c(O)c3[C@]2(C)C1=O | inactive |
| C=C1[C@H]2CC[C@H](C(=O)O)[C@@]23CC[C@H](C3)C1(C)C | inactive |

From PubChem BioAssay (NCATS)
